Each structure is given as a SMILES string. Values without a mark were called inactive. Inconclusive results are not listed. Where a structure was tested more than once in an assay, its records may differ in their call. Calls of active or inactive are those of the source. Unless noted, the call rests on the fitted dose curve.

Assay [1] in a line: Nuclear factor erythroid 2-related factor 2/antioxidant responsive element (Nrf2/ARE) small molecule agonists: qHTS cell viability counter screen in human keratinocytes (AID 1919968; active means well fitted curve in the direction sought with a large enough effect in the repeat runs; an effect the other way counts as inactive or inconclusive; further: nearly all actives have a fitted effect of over 55% in size; further: potency means the concentration at half of the fitted maximal effect). The procedure, abridged:
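KeratinoSens cells (HaCaT keratinocytes stably carrying an ARE-luciferase reporter) were seeded at 1,500 cells/well and rested 5 h at 37 C/5% CO2. They were then exposed to compounds in DMSO for 23 h. Viability was read by CellTiter-Fluor fluorescence after 1 h.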
On the technique in general: Quantitative high-throughput screening tests each substance at several concentrations.

Assay [2] in a line: Nuclear factor erythroid 2-related factor 2/antioxidant responsive element (Nrf2/ARE) small molecule agonists: luciferase reporter gene qHTS assay in human keratinocytes (AID 1919969). Further: nearly all actives have a fitted effect of over 35% in size. Further: potency means the concentration at half of the fitted maximal effect. In general terms: A reporter such as luciferase makes a cellular process visible.
The target of assay [3] is Gonadotropin-releasing hormone receptor (Homo sapiens) (UniProt P30968). As to the kind of experiment: Human gonadotropin-releasing hormone receptor (GnRHR) small molecule agonists, calcium flux assay in GnRHR-HEK293 cells (AID 1920063). Further: nearly all actives have a fitted effect of over 35% in size. The procedure, abridged:
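HEK293 cells stably expressing human GnRHR were plated 18 h at 37 °C, loaded with calcium dye 1 h at 37 °C, then given compound in agonist mode; fluorescence (Ex/Em 480/540) read kinetically for 3 min at 1 s intervals.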
For orientation: A change in cytosolic calcium serves as a functional read-out for many receptors and channels.

In assay [4] the target is KiSS-1 receptor (Homo sapiens) (UniProt Q969F8). Description: Human kisspeptin (KISS1R) small molecule agonists, calcium flux assay in KISS1R-HEK293 cells (AID 1920064; active means well fitted curve in the direction sought with a large enough effect in the repeat runs; an effect the other way counts as inactive or inconclusive). An outline of the steps:
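HEK293 cells stably expressing human KISS1R were plated 18 h at 37 °C, loaded with calcium dye for 1 h at 37 °C, then given compound by pin tool. Fluorescence (Ex/Em 480/540) was read kinetically for 3 min.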

Assay [5] is described as follows: G protein-coupled receptor (GPCR) small molecule agonists, calcium flux assay: HEK293 wild type cell line counter screen (AID 1920065). An outline of the steps: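 Cells were plated and cultured 18 h at 37 C/5% CO2, then loaded with calcium dye for 1 h at 37 C. Compounds in DMSO were pin-transferred in agonist mode, and fluorescence (Ex/Em 480/540) was read kinetically for 3 min at 1 s intervals.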

Assay [6] is described as follows: p53 small molecule agonists, cell-based qHTS assay with human liver microsomes (AID 1963577).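 Further: p53 response element beta-lactamase reporter cells with liver microsomes plus NADPH.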 The procedure, abridged:
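In this qHTS, p53 response-element beta-lactamase cells receive test compound together with a microsome/NADPH activating system (0.5 mg/mL final each) and are incubated 16 h at 37 C before LiveBLAzer fluorescence detection.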

Assay [7] in a line: p53 small molecule agonists, cell-based qHTS assay with rat liver microsomes (AID 1963578). An outline of the steps:
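Agonist mode in p53RE-bla reporter cells, with compounds co-incubated 16 h at 37 C alongside 0.5 mg/mL rat liver microsomes and 0.5 mg/mL NADPH (final), followed by a 2 h LiveBLAzer detection step.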

The nature of assay [8]: p53 small molecule agonists, cell-based qHTS assay with human liver microsomes: qHTS cell viability counter screen (AID 1963579). Further: nearly all actives have a fitted effect of over 45% in size. Further: potency means the concentration at half of the fitted maximal effect. An outline of the steps:
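Metabolically activated exposure: compounds, human liver microsomes and NADPH (0.5 mg/mL final apiece) were added to p53RE-bla cells seeded 5 h earlier, left 16 h at 37 C, and then assessed for viability by CellTiter-Glo luminescence.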

The nature of assay [9]: p53 small molecule agonists, cell-based qHTS assay with rat liver microsomes: qHTS cell viability counter screen (AID 1963580). Further: nearly all actives have a fitted effect of over 45% in size. The procedure, abridged:
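p53RE-bla HCT-116 cells were exposed 16 h at 37 C to compounds with rat liver microsomes (0.5 mg/mL) and NADPH (0.5 mg/mL). Viability was measured in the same wells as ATP content by CellTiter-Glo luminescence.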

The nature of assay [10]: p53 small molecule agonists, cell-based qHTS assay: qHTS cell viability counter screen (AID 1963581). Further: nearly all actives have a fitted effect of over 45% in size. The procedure, abridged:
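p53RE-bla HCT-116 cells were exposed to compounds for 16 h at 37 C; after the beta-lactamase FRET read in the same wells, CellTiter-Glo was added and luminescence (intracellular ATP) read after 30 min at room temperature.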

The nature of assay [11]: p53 small molecule agonists, cell-based qHTS assay (AID 1963582; active means well fitted activation curve with a large enough effect in the signal ratio in the repeat runs, not every such curve was filed as active; the % refers to the signal ratio). An outline of the steps:
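p53RE-bla beta-lactamase reporter cells rested 5 h at 37 C/5% CO2, then received compounds in DMSO by pin transfer and were incubated 16 h at 37 C. LiveBLAzer B/G FRET substrate was loaded for 2 h at room temperature before fluorescence reading.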

The target of assay [12] is 5-hydroxytryptamine receptor 2A (Homo sapiens) (UniProt P28223). Description: 5-hydroxytryptamine receptor 2A (HTR2A) small molecule antagonists, cell-based qHTS assay (AID 1963586). Further: nearly all actives have a fitted effect of over 45% in size. An outline of the steps: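 Antagonist-mode intracellular calcium assay: DOI (4 nM) added after 5 min compound pre-incubation at room temperature to dye-loaded HTR2A-CHO cells. Fluorescence followed for 3 min, sampled every second.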
5-hydroxytryptamine receptor 2A (Homo sapiens), sequence (P28223 whole entry, looked up): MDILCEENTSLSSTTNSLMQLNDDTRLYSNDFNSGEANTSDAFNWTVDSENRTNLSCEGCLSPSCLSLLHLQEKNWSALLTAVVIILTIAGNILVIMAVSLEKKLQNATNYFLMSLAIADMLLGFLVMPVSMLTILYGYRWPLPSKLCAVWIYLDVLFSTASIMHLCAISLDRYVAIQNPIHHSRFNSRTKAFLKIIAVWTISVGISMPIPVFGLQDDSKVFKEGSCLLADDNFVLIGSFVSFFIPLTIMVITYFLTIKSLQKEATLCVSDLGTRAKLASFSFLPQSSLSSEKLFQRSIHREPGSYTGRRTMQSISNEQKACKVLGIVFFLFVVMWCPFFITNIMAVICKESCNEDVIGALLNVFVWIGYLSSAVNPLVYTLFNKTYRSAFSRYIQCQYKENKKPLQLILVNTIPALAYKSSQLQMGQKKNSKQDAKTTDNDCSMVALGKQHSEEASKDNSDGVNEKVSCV

For assay [13] the target is unchanged. Description: 5-hydroxytryptamine receptor 2A (HTR2A) small molecule agonists, cell-based qHTS assay (AID 1963587). Further: nearly all actives have a fitted effect of over 30% in size. The procedure, abridged: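 CHO cells stably expressing human HTR2A, plated 18 h, loaded with calcium dye 1 h at 37 C. Agonist mode: compounds added and intracellular calcium fluorescence recorded kinetically for 2 min at 1 sec intervals.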
The target of assay [14] is Muscarinic acetylcholine receptor M1 (Homo sapiens) (UniProt P11229). Description: Cholinergic receptor muscarinic 1 (CHRM1) small molecule antagonists, cell-based qHTS assay (AID 1963588). Further: nearly all actives have a fitted effect of over 40% in size. An outline of the steps:
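CHRM1-CHO calcium-flux assay, antagonist mode. Cells were seeded 18 h, dye-loaded 1 h at 37 C and given compound for 5 min at RT, then acetylcholine was added at 50nM. FDSS fluorescence was read 3 min; 15 concentrations, three runs.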

For assay [15] the target is unchanged. Description: Cholinergic receptor muscarinic 1 (CHRM1) small molecule agonists, cell-based qHTS assay (AID 1963589). Further: nearly all actives have a fitted effect of over 35% in size. The procedure, abridged:
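CHO cells stably expressing human CHRM1, seeded 18 h at 37 C/5% CO2, dye-loaded 1 h at 37 C, then given compound in agonist mode; intracellular calcium fluorescence read kinetically at 1 s intervals. Fifteen concentrations, three independent runs.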

Assay [16] is described as follows: cAMP Responsive Elements (CRE) small molecule agonists, cell-based qHTS assay (AID 1963590). The procedure, abridged:
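CRE-bla HEK 293T cells in DMEM with 10% dialyzed FBS, NEAA, pyruvate and 25 mM HEPES were plated 18 h at 37 C/5% CO2, then exposed to compounds in DMSO for 3 h before LiveBLAzer B/G FRET substrate addition.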

Assay [17] in a line: cAMP Responsive Elements (CRE) small molecule antagonists, cell-based qHTS assay (AID 1963591; active means well fitted inhibition curve with a large enough effect in the signal ratio in the repeat runs, not every such curve was filed as active; the % refers to the signal ratio; further: potency means the concentration at half of the fitted maximal effect). The procedure, abridged: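 CRE-bla HEK293T cells were plated 18 h at 37 °C/5% CO2, pinned with compound in DMSO, then stimulated with NKH477 at 0.25 uM final for 3 h. LiveBLAzer B/G FRET substrate was added and plates incubated 2 h at room temperature.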
The target of assay [18] is Beta-2 adrenergic receptor (Homo sapiens) (UniProt P07550). As to the kind of experiment: Adrenergic beta2 receptor (ADRB2) small molecule antagonists, cell-based qHTS assay (AID 1963592). Further: series mostly up to about 92 µM; nearly all actives have a fitted effect of over 50% in size. The procedure, abridged:
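Cells (CHO, stable ADRB2 overexpression) incubated 18-20hr at 37C; compounds added from DMSO; agonist mix (1nM isoproterenol, 100uM IBMX, 25uM Ro-20-1724) added; 0.5hr RT; d2-cAMP and anti-cAMP-cryptate added; 1hr RT; 665/615 nm read.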

The target in assay [19] is D(2) dopamine receptor (Homo sapiens) (UniProt P14416). As to the kind of experiment: Dopamine D2 receptor (DRD2) small molecule agonists, cell-based qHTS assay (AID 1963594). Further: nearly all actives have a fitted effect of over 35% in size. An outline of the steps:
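HEK293 cells stably expressing human DRD2, pre-treated with PDE inhibitor Ro20-1724 (0.1 mM final) and compound 10 min at room temperature, then stimulated with NKH477 (200nM […]) for 30 min. cAMP read by HTRF (665/620 nm).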

Assay [20] addresses Beta-2 adrenergic receptor (Homo sapiens) (UniProt P07550). Description: Adrenergic beta2 receptor (ADRB2) small molecule agonists, cell-based qHTS assay (AID 1963593).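 Further: CHO cells stably overexpressing human ADRB2.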 An outline of the steps:
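CHO cells stably over-expressing ADRB2 were plated overnight at 37C, then dosed with compounds plus a stimulation mix containing 100uM IBMX and 25uM Ro-20-1724 for 0.5hr at room temperature. cAMP was measured by HTRF competition, 1hr.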
On the % scale 0 is the no-effect control and ±100 the full control effect.

KiSS-1 receptor (Homo sapiens), sequence (Q969F8 whole entry, looked up): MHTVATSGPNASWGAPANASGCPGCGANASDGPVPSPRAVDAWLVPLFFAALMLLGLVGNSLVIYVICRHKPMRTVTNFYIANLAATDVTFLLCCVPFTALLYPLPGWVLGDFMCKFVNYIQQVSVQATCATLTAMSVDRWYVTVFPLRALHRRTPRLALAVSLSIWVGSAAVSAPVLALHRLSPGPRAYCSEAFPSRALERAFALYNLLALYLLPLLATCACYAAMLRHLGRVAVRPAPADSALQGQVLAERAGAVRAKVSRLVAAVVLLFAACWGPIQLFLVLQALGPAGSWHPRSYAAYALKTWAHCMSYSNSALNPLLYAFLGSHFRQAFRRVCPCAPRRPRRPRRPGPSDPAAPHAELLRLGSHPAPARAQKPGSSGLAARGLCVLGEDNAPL
Beta-2 adrenergic receptor (Homo sapiens), sequence (P07550 whole entry, looked up): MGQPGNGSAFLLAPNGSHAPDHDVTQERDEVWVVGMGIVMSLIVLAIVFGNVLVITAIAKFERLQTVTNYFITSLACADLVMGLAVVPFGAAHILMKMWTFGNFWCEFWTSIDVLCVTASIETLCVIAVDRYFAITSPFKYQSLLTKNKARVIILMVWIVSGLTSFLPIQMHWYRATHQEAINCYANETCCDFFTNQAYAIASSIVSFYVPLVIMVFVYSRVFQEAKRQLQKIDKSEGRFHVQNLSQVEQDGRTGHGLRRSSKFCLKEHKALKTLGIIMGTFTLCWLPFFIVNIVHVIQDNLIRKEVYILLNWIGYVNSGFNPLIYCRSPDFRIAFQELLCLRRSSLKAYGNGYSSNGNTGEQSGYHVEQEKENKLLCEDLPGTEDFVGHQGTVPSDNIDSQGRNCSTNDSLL
Muscarinic acetylcholine receptor M1 (Homo sapiens), sequence (P11229 whole entry, looked up): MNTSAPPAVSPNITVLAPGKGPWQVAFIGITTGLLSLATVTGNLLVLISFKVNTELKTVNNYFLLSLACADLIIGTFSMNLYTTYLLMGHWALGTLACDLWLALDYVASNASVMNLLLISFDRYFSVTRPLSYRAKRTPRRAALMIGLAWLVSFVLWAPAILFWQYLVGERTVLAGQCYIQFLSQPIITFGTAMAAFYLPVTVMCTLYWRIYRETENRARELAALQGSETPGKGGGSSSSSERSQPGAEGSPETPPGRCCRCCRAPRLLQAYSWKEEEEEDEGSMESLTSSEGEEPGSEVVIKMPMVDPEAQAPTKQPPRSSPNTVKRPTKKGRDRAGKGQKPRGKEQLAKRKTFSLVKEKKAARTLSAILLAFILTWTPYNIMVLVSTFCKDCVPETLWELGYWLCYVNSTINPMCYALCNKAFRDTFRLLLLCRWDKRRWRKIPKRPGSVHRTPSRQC
D(2) dopamine receptor (Homo sapiens), sequence (P14416 whole entry, looked up): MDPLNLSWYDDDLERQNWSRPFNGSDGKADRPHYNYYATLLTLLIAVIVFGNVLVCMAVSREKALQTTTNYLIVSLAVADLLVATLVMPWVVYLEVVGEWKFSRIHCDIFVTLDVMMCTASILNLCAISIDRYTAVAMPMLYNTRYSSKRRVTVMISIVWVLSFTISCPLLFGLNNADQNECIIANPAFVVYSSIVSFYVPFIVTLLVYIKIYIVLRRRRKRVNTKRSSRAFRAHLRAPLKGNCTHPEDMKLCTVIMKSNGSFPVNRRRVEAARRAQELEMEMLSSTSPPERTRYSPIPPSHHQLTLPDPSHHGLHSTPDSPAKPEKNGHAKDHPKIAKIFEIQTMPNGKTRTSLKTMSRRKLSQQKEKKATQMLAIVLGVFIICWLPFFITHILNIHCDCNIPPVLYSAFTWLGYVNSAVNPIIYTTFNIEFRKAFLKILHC
Gonadotropin-releasing hormone receptor (Homo sapiens), sequence (P30968 whole entry, looked up): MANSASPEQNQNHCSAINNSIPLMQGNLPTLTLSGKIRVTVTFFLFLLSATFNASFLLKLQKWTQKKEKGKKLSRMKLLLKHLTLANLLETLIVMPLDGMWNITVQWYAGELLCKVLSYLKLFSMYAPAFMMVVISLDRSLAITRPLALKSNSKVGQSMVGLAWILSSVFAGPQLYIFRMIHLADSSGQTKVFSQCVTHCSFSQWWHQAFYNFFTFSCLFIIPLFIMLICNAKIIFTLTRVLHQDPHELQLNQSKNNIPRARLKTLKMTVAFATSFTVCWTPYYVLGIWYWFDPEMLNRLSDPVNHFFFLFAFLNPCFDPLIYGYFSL

For `COc1ccc(C(=O)c2cccc(O)c2)c(OC)c1`, the Potency entry in assay [1], in [2], in assay [3], in [4], in assay [5] and in assay [6] was “inactive” in each case. Besides, the Potency entry in assay [7], in assay [8], in assay [9], in [10], in assay [11] and in assay [12] was “inactive” each time. Besides, the Potency result in assay [13], in assay [14], in assay [15], in assay [16], in assay [17] and in assay [18] was “inactive” throughout.
Consider `NNc1nncc2ccccc12`, for which the Potency is 30.6 µM (active) in assay [1] and 32.4 µM (active) in assay [8]. For the same compound, the activity change, negative = cytotoxicity in assay [1] was -11.5% [at 19 µM]; in [8], -0.157% [at 13.5 µM]; in [9], 0.405% [at 13.5 µM]. The Potency entry in assay [3], in assay [4], in [5], in assay [7], in assay [10] and in assay [11] was “inactive” each time. For the same compound, the Potency entry in assay [17], in assay [18] and in assay [19] was “inactive” each time. In addition, the activation in [16] was 0.777% [at 19 µM].
For the compound `CC(C)(C)C(=O)OCOC(=O)C1N2C(=O)CC2S(=O)(=O)C1(C)C` (stereo not drawn), the Potency entry in assay [1], in assay [2], in assay [3], in [4], in [5] and in [6] was “inactive” throughout. The Potency entry in [7], in assay [8], in assay [9], in assay [10], in assay [11] and in [12] was “inactive” each time. Further, the Potency entry in assay [13], in [14], in [15], in [16], in assay [18] and in assay [20] was “inactive” throughout. Besides, the Potency result in assay [19] was “inactive”. Further, the Potency in assay [17] was 11.9 nM (active).
On to `Cc1ccc(C(=O)Nc2ccc(S(=O)(=O)O)c3cc(S(=O)(=O)O)cc(S(=O)(=O)O)c23)cc1NC(=O)c1cccc(NC(=O)Nc2cccc(C(=O)Nc3cc(C(=O)Nc4ccc(S(=O)(=O)O)c5cc(S(=O)(=O)O)cc(S(=O)(=O)O)c45)ccc3C)c2)c1`, for which the Potency result in assay [1], in [2], in [3], in assay [4], in [5] and in assay [6] was “inactive” throughout. Further, the Potency result in [7], in assay [8], in assay [9], in [10], in assay [11] and in assay [12] was “inactive” throughout. In addition, the Potency entry in assay [13], in assay [14], in assay [15], in assay [16], in assay [17] and in assay [18] was “inactive” in each case. Moreover, the Potency result in [20] and in assay [19] was “inactive” throughout.
With `CCCCN(CCCC)CCCCCCN(CCCC)CCCC`, the Potency entry in [1], in [2], in assay [3], in [4], in assay [5] and in assay [6] was “inactive” throughout. Besides, the Potency entry in assay [7], in assay [8], in assay [9], in [10], in assay [11] and in [12] was “inactive” throughout. Moreover, the Potency entry in [13], in assay [14], in [15], in assay [16], in assay [17] and in [18] was “inactive” throughout. For the same compound, the Potency result in assay [20] and in assay [19] was “inactive” each time.
As to `CN(C)c1cc(NC(=O)CNC(C)(C)C)c(O)c2c1C[C@H]1C[C@H]3[C@H](N(C)C)C(=O)C(C(N)=O)=C(O)[C@@]3(O)C(=O)C1=C2O`, the Potency entry in [1], in [2], in assay [3], in [4], in assay [5] and in assay [6] was “inactive” in each case. The Potency entry in assay [7], in assay [8], in [9], in [10], in [11] and in [12] was “inactive” in each case. Besides, the Potency entry in assay [13], in [14], in assay [15], in assay [16], in assay [17] and in assay [18] was “inactive” throughout. In addition, the Potency result in [20] and in [19] was “inactive” in each case.
Consider `O=C1c2c(O)ccc(Nc3ccc(CCO)cc3)c2C(=O)c2c([N+](=O)[O-])ccc(O)c21`, for which the Potency entry in [1], in [3], in assay [4], in assay [5], in assay [6] and in assay [7] was “inactive” throughout. The Potency entry in [8], in assay [9], in assay [10], in assay [11], in assay [12] and in [13] was “inactive” in each case. Moreover, the Potency result in assay [14] and in assay [15] was “inactive” each time. In assay [2], the Potency was 30.6 µM (active).
Regarding `Clc1ccccc1-c1nc(-c2ccncc2)no1`, the Potency result in assay [1], in assay [3], in [4], in [5], in assay [6] and in assay [7] was “inactive” throughout. Also, the Potency entry in assay [8], in assay [9], in assay [10], in assay [11], in assay [12] and in assay [13] was “inactive” in each case. For the same compound, the Potency result in assay [14], in assay [15], in [16], in [17], in assay [18] and in assay [20] was “inactive” throughout. In addition, the Potency entry in assay [19] was “inactive”. Besides, the Potency in [2] was 2.11 µM (active).

Source of the values: PubChem BioAssay (Tox21).
